Rows were chosen to be rich in hits. Some 3.5% of all compounds tested hit in one or more screens of this group.
mHTT-CaM PPI inh: inhibitors of human mutant huntingtin-calmodulin interaction | inhibition, % at 15 µM | P42858 | 3.6% of 190,000 active | AlphaScreen His-mHTT/GST-CaM binding, luminescence;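 further: 0% = both proteins with DMSO and 100% = one protein alone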
Pf apPOL block: Pf-apPOL DNA polymerase inhibition; Recombinant Pf-apPOL, molecular beacon fluorescence, 1.5 h; inhibition, % at 10 µM; 0.25% of 210,000 active; AID 1794808
Numbers without * were called inactive; i = inactive; . = not tested or not shown; ! = not active in a repeat. No stated cut-off is given here; in the data, active means inhibition above about 50%; inactive means the rest.

SMILES | mHTT-CaM PPI inh | Pf apPOL block
O=C(Cc1ccsc1)N1CCCN(C2CCN(Cc3ccc(F)cc3)C2=O)CC1 (stereo not drawn) | 39.2 | 0.8
Fc1ccc2c(c1)[C@@H]1C=CC[C@@H]1[C@H](c1cccnc1)N2 | 16.7 | .
CC1=CC(=C2C(=O)NC(=O)NC2=O)C=C(C(F)(F)F)N1CCc1ccccc1 | 24.0 | -4.2
Clc1ccc(CN2CCN(c3ccccc3)CC2)c(Cl)c1 | 25.8 | -3.4
CCn1cc(C(=O)Nc2ccc(C)c(C)c2)c2cccnc21 | 4.5 | 2.0
COc1cc(/C=C(\C)[N+](=O)[O-])cc(Br)c1O | 23.0 | -1.0
CCc1ccc(CN2CCN(CCO)CC2)cc1 | -6.0 | 5.1
O=C(CCN1CCOCC1)Nc1ccc(Br)cc1C(=O)c1ccccc1 | 80.6* | -1.5
O=C1c2ccccc2-c2c3c(cc4ccnc1c24)OCO3 | . | 77.0*
COc1cc(/C=C/[N+](=O)[O-])c(OC)cc1C | 24.8 | -3.8
NCCc1c[nH]c2ccc(OCc3ccccc3)cc12 | 80.1*! | 2.6
CC(Cc1ccccc1)[n+]1cc(N=C([O-])N(C)C)on1 (stereo not drawn) | -5.0 | -1.1
NCCc1cc(O)c(O)cc1O | 31.3 | .
Cc1nc(C(=O)Nc2ccc3c(c2)OCO3)c(C)n1C1CCN(C)CC1 | 71.4* | -2.0
Cc1nc(-c2ccccc2)oc1CC(=O)N1CCN(C)CC1 | 4.8 | -0.8
Nc1c([N+](=O)[O-])cc2[nH]c(=O)[nH]c2c1[N+](=O)[O-] | 0.2 | .
NC(Cc1cc(O)c(O)cc1O)C(=O)O (stereo not drawn) | . | 81.4*
CC[S+](CC)c1c(O)n(Cc2ccc(F)cc2)c(=O)[nH]c1=O | 0.1 | -3.7
O=[N+]([O-])c1cc2c(cc1CNCCc1c[nH]c3ccccc13)OCO2 | 68.4* | -2.0
Cn1c(=O)c2c(c3ccccc31)NC(=S)NN=C2 | 97.2* | .
O=C(O)c1cccc2c1NC(C(=O)O)C1CC(Sc3ccccc3[N+](=O)[O-])C(Cl)C21 (stereo not drawn) | 77.0* | -5.0
COc1cccc(Oc2c(C(F)(F)F)oc3cc(OC(=O)N(C)C)ccc3c2=O)c1 | -0.2 | -0.2
Cc1ccc(CC(=O)N2CCN(Cc3noc4ccccc34)CC2)cc1 | 19.0 | -3.8
O=Cc1nc2ccccc2n1Cc1ccccc1 | 35.2 | -4.8
CC1(C)OCC2(CNC2)CO1 | -2.7 | -2.3
SMILES | mHTT-CaM PPI inh | Pf apPOL block
O=[N+]([O-])c1cc2nonc2c2n[nH]nc12 | 10.3 | .
COc1cc(C2OC3=C(C(=O)CC(C)(C)C3)C(N)=C2C#N)cc(I)c1O (stereo not drawn) | 1.0 | -4.1
N#Cc1nonc1-c1nn[nH]n1 | -1.0 | .
Cc1nn(-c2ccccc2)c([Se])c1C=NC1CCCCC1 | 63.0* | -0.9
CN(C)c1ccc(CN2CCN(Cc3ccccc3)CC2)cc1 | 3.0 | -3.3
COc1ccc(N2CCN(Cc3ccc(Cl)cc3Cl)CC2)cc1 | 61.0* | -5.4
Cc1c(C#N)c(N)n(CCCn2ccnc2)c1C | 99.1* | .
COc1ccc(C=C2C(=O)NC(=S)NC2=O)cc1Br | . | 64.2*
COc1ccc(NC(=O)c2nc(C)n(C3CCN(C)CC3)c2C)c(OC)c1 | 21.3 | 58.6*
C=CCOc1ccc(CC2C(=O)N(C)C(=O)N(C)C2=O)cc1 | 100.1* | -4.8
N#Cc1cc([N+](=O)[O-])ccc1N1CC2CC(C1)c1cccc(=O)n1C2 (stereo not drawn) | -3.0 | -6.4
COc1ccc(Cl)cc1NC(=O)C1c2cc(OC)c(OC)cc2C(=O)N2CCCCC12 (stereo not drawn) | 79.0* | -4.3

Screening data deposited in PubChem BioAssay by University of Kansas High Throughput Screening Laboratory.
